Measured values: PubChem BioAssay
Activity calls are given as the source filed them.

Experiments:
[1] = target: Albumin (Bos taurus) (UniProt P02769); assay: compounds binding labelled BSA control protein – biochemical, small-molecule microarray, Alexa647 label, 635/667 nm fluorescence, artefact control for SMM control protein annotation, profiling panel (AID 1118); details: BSA-A647 binding, fluorescence 635 nm, higher = more signal;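 also: score merges 667 nm emission intensity and signal-to-noise per printed compound spot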
[2] = probe aXIP binding to arrayed compounds – biochemical, NeuroSMM set, 635/667 nm fluorescence, primary screen (AID 1119); details: small-molecule microarray, higher = more signal, called active from +8 up or from −8 down;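 also: probe is the protein aXip251-270 applied at 1 µg/mL to compound-printed slides; binding of probe to printed compounds measured as 667 nm fluorescence plus signal to noise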
[3] = probe aNOTCH3 binding on compound microarray – biochemical, small-molecule microarray, 635/667 nm fluorescence, primary screen (AID 1120); details: higher = more signal;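 also: probe is a biotin-tagged antibody raised against NOTCH3 rather than NOTCH3 protein; score merges spot fluorescence near 667 nm with spot signal to noise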
[4] = probe aNOTCH2 binding on compound microarray – biochemical, small-molecule microarray, 635/667 nm fluorescence, primary screen (AID 1121); details: higher = more signal;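 also: score merges feature fluorescence read at 667 nm with its signal to noise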
[5] = target: Carbonic anhydrase 2 (Homo sapiens) (UniProt P00918); assay: compounds binding carbonic anhydrase 2 – biochemical, small-molecule microarray, Alexa647-labelled CAII, profiling panel (AID 1122); details: CAII-A647 binding fluorescence, higher = more signal
[6] = COS7 lysate on small-molecule microarray, probe aHis, 635 nm (AID 1123); details: COS7 cell lysate, fluorescence, higher = more signal;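 also: z-score combines 667nm fluorescence intensity with signal-to-noise per printed compound spot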
[7] = probe aLAP1 signal on lysate-treated microarray – cell lysate, small-molecule microarray, COS7 lysate, primary screen (AID 1124); details: probe aLAP1, fluorescence, higher = more signal;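 also: lysate comes from COS7 cells expressing LAP1 and is applied at 0.3 µg/mL; score merges spot fluorescence near 667 nm with signal-to-noise over triplicate slides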
[8] = tested on: Sam68 (KHDRBS1); assay: compounds binding KHDRBS1 protein – biochemical, small-molecule microarray, 635 nm fluorescence, primary screen (AID 1125); details: higher = more signal;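 also: score merges 667 nm channel intensity with signal to noise over triplicate slides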
[9] = tested on: Chordin-like protein 2 (CHRDL2); assay: compounds binding chordin-like 2 – biochemical, small-molecule microarray, 635 nm fluorescence, primary screen (AID 1126); details: fluorescence 635 nm, higher = more signal;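 also: printed compound slides probed with Chrdl2 protein at 4 µg/mL for 1 h at 4 C; score merges 667 nm emission intensity with signal to noise over three replicate slides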
[10] = target: Concanavalin-A (Canavalia ensiformis) (UniProt P02866); assay: compounds binding concanavalin A lectin – biochemical, small-molecule microarray, Alexa647 label, 635 nm, artefact control for SMM control protein annotation, primary screen (AID 1127); details: ConA-A647 binding fluorescence, higher = more signal;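 also: z combines 667 nm emission intensity with signal-to-noise across three replicate slides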
[11] = compounds binding Alexa647 anti-His antibody – biochemical, small-molecule microarray, 635 nm fluorescence, artefact control for SMM control protein annotation, primary screen (AID 1128); details: higher = more signal;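 also: score merges feature fluorescence with signal-to-noise for each printed compound spot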
[12] = tested on: Human papillomavirus type 1a E7 protein (residues 1-88); assay: HPV1a E7 small-molecule binders, primary screen, biochemical, small-molecule microarray, residues 1-88, 635 nm (AID 1129); details: small-molecule microarray binding, fluorescence 635 nm; higher = more signal
[13] = target: Focal adhesion kinase 1 (Homo sapiens) (UniProt Q05397); assay: PTK2 protein binding on printed compound slides – biochemical, small-molecule microarray, 635/667 nm fluorescence, BSA, DTT, primary screen (AID 1130); details: 635 nm fluorescence, higher = more signal;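 also: composite of spot emission at 667 nm and signal to noise over triplicate slides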
[14] = tested on: Fibrinogen (Alexa647-labelled); assay: Alexa647-fibrinogen binding to printed small molecules – biochemical, small-molecule microarray, 635/667 nm fluorescence, artefact control for SMM control-protein annotation, profiling panel (AID 1131); details: fibrinogen-A647 binding fluorescence, higher = more signal;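 also: z-score merges 667 nm fluorescence with per-spot signal-to-noise over triplicate slides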
[15] = target: Follistatin (Homo sapiens) (UniProt P19883); assay: FST protein binding to printed compounds – biochemical, small-molecule microarray, 635/667 nm fluorescence, primary screen (AID 1132); details: 635 nm fluorescence, higher = more signal
[16] = target: Fibroblast growth factor 2 (Homo sapiens) (UniProt P09038); assay: basic fibroblast growth factor binding to printed compounds – biochemical, small-molecule microarray, 635/667 nm fluorescence, primary screen (AID 1133); details: FGF2, fluorescence 635/667, higher = more signal
[17] = JC-1 mitochondrial potential readout, lung cancer cells – cell-based, A549, JC-1 fluorescence, basal, 24 h, 100 nL, profiling panel (AID 1138); details: higher = more signal;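 also: A549 lung adenocarcinoma cells under basal conditions with no added stimulus; test concentration not given here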
[18] = tested on: Lefty1; assay: Lefty1 protein binding to printed compounds – biochemical, small-molecule microarray, 635/667 nm fluorescence, primary screen (AID 1139); details: fluorescence 635/667, higher = more signal
[19] = tested on: wheat germ agglutinin (Triticum aestivum), Alexa647-labelled; assay: Alexa647-WGA lectin binding to printed small molecules – biochemical, small-molecule microarray, 635/667 nm fluorescence, artefact control for SMM control-protein annotation, profiling panel (AID 1140); details: WGA-A647 binding, 635 nm fluorescence, higher = more signal;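 also: score merges 667 nm feature emission with signal to noise over triplicate slides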
[20] = target: Luciferin 4-monooxygenase (Photinus pyralis) (UniProt P08659); assay: inhibition of purified Photinus pyralis luciferase – biochemical, luminescence, purified enzyme, 2006 set, primary screen (AID 1141); details: purified firefly luciferase, SteadyGlo luminescence, 30 min; higher = more signal, called active from +8 up or from −8 down;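 also: cell-free assay with purified firefly luciferase at 100 ng per well in PBS; test concentration not given here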
Luciferin 4-monooxygenase (Photinus pyralis), sequence (P08659 whole entry, looked up): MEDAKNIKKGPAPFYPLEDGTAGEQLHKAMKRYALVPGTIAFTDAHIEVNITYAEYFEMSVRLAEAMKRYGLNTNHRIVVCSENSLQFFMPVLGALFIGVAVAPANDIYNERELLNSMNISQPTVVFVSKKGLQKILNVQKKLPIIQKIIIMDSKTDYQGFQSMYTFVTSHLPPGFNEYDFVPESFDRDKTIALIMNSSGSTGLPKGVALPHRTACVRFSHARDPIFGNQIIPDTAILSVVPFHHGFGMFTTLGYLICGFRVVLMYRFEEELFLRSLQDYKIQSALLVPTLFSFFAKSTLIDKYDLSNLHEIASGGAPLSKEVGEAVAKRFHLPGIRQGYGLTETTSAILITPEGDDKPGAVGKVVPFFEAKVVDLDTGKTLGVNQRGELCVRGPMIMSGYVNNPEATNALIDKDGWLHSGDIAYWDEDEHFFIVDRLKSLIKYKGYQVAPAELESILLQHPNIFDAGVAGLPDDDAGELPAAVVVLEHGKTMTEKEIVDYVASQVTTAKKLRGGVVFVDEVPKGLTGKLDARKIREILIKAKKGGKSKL

Focal adhesion kinase 1 (Homo sapiens), sequence (Q05397 whole entry, looked up): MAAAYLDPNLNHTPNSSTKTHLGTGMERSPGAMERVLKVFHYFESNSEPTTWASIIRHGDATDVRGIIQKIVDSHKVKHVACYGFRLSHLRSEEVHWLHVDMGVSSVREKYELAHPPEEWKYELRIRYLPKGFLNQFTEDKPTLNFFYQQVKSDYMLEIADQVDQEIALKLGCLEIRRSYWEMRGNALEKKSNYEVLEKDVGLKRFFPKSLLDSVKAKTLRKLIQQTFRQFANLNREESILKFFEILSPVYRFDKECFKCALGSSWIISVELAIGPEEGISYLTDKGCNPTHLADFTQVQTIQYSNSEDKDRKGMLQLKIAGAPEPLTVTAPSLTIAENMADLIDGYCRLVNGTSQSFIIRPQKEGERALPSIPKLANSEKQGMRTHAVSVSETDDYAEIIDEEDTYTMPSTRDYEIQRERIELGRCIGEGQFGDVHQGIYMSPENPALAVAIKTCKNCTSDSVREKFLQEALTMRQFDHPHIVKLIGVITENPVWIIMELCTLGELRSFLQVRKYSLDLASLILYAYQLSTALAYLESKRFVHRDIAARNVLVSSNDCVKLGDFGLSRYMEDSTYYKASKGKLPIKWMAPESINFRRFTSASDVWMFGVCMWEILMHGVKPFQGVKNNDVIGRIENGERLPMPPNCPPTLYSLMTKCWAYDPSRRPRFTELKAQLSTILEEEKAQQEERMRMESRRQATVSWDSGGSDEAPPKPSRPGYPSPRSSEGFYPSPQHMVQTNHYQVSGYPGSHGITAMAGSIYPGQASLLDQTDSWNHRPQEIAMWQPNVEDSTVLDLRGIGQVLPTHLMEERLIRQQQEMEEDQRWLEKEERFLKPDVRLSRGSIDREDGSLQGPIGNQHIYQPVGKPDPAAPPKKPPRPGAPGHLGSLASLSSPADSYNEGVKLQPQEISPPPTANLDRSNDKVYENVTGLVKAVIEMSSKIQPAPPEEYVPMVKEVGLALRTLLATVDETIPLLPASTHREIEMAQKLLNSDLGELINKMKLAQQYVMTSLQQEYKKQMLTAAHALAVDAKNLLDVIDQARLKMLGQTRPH
Albumin (Bos taurus), sequence (P02769 whole entry, looked up): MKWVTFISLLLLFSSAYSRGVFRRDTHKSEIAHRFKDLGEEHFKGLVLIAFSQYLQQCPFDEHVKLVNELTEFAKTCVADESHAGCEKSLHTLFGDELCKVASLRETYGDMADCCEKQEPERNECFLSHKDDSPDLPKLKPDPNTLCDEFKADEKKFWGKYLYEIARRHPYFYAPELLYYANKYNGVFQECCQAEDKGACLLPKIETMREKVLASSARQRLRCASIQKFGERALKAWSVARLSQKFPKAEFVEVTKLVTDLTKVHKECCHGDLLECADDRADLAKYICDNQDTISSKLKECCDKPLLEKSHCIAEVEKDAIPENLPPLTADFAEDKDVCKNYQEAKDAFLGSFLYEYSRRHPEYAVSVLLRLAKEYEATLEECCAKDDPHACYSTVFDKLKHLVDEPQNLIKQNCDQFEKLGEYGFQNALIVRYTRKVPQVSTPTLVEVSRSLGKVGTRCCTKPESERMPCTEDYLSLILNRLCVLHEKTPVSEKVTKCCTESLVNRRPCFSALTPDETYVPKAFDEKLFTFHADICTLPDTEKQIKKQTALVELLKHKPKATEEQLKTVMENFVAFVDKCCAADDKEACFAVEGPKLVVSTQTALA
Fibroblast growth factor 2 (Homo sapiens), sequence (P09038 whole entry, looked up): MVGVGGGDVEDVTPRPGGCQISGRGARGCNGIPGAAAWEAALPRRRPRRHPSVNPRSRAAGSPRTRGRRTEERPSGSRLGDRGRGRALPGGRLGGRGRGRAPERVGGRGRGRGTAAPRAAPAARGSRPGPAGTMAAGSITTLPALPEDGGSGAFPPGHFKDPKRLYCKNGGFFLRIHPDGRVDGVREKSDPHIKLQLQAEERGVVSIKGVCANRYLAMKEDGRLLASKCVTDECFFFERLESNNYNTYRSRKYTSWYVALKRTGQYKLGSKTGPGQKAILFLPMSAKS
Follistatin (Homo sapiens), sequence (P19883 whole entry, looked up): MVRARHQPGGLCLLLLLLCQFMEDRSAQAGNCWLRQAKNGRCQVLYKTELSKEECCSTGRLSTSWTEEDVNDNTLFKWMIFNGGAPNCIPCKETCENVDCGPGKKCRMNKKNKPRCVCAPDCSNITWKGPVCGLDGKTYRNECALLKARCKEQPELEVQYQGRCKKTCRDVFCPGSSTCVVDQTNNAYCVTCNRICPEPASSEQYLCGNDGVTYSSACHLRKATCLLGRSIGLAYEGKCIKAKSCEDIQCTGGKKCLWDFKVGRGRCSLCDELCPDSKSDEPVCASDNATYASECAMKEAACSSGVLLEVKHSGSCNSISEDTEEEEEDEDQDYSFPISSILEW
Concanavalin-A (Canavalia ensiformis), sequence (P02866 whole entry, looked up): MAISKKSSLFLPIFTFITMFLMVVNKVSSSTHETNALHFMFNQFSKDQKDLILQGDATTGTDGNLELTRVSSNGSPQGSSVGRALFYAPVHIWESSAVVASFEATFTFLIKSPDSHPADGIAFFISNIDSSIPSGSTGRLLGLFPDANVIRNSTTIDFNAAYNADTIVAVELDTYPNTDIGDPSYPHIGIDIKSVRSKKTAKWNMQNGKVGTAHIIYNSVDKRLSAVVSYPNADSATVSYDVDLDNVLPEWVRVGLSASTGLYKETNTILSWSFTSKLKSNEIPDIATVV

Compound | composite z-score [1] | composite Z-score [2] | composite z-score [3] | composite z-score [4] | composite z-score [5] | composite z-score [6] | composite z-score [7] | composite z-score [8] | composite z-score [9] | composite z-score [10] | composite z-score [11] | composite z-score [12] | composite z-score [13] | composite z-score [14] | composite z-score [15] | composite z-score [16] | z-score [17] | composite z-score [18] | composite z-score [19] | z-score [20]
O=C1[C@H]2[C@H]3[C@H](O)[C@H](O)CC(=NOCc4ccccc4)[C@@H]3CC[C@H]2C(=O)N1c1ccc(F)cc1F | 0.137 | -0.155 (inactive) | 0.0303 | -0.157 | 0.243 | 0.0305 | -0.294 | -0.806 | 0.0594 | 0.175 | -0.0523 | -0.406 | 0.757 | 0.416 | 0.072 | 0.359 | -0.332 | -0.0459 | -0.141 | 0.0336 (inactive)
CCN1C(=O)[C@@H]2[C@H]3C(=CC[C@@H]2C1=O)C1(OCCCO1)[C@H]1O[C@H]1[C@H]3O | 0.488 | 0.369 (inactive) | 0.162 | -0.0948 | 0.429 | 2.12 | 0.251 | 1.29 | 0.333 | 1 | 0.841 | 1.04 | 0.162 | 0.982 | 1.12 | 0.944 | -2.41 | 0.946 | 0.692 | -26.1 (active)
O=C1[C@H]2[C@H]3[C@H](O)[C@H](O)CC(=NOC[C@@H](O)COCc4ccco4)[C@H]3CC[C@H]2C(=O)N1Cc1ccccc1 | -0.13 | 0.48 (inactive) | -0.119 | -0.192 | -0.154 | -0.867 | -0.343 | -0.333 | 0.836 | -0.242 | -0.267 | -0.429 | -0.326 | -1.55 | 0.691 | 0.633 | -0.287 | 0.496 | -0.438 | 0.737 (inactive)
O=C1[C@H]2[C@H]3[C@H](O)[C@H](O)CC(=NOCc4ccccc4)[C@@H]3CC[C@H]2C(=O)N1Cc1ccc2c(c1)OCO2 | 0.0462 | 0.0289 (inactive) | 0.0306 | -0.0131 | 0.618 | -0.0974 | -0.0389 | -0.0391 | 0.124 | -0.0139 | 0.0116 | 0.316 | 0.928 | 0.866 | 1.23 | 0.319 | -0.368 | 0.268 | 0.261 | 0.729 (inactive)
COc1ccc(O[C@H]2C=C[C@@H](c3ccccc3)O[C@@H]2COC(=O)CCC(C)=NOC[C@@H](O)[C@H]2O[C@@H]3OC(C)(C)O[C@@H]3[C@H]2O)cc1 | -0.0217 | -0.212 (inactive) | -0.0284 | -0.101 | 0.325 | 0.337 | -0.123 | 1.01 | 0.728 | 0.249 | 0.977 | 0.835 | 0.179 | 0.536 | 0.697 | 0.439 | -0.206 | 0.334 | -0.13 | 0.302 (inactive)
CCN1C(=O)[C@H]2[C@H]3[C@H](O)[C@H](O)CC(=O)[C@H]3CC[C@H]2C1=O | 0.234 | -0.274 (inactive) | -0.0921 | -0.0793 | 0.0164 | -0.209 | 0.0555 | 0.47 | 0.689 | 0.541 | 0.463 | 0.809 | 0.0493 | 0.861 | 0.486 | 0.485 | -0.335 | 0.559 | 0.145 | -0.371 (inactive)
CCOC(=O)NN=C1C[C@@H](O)[C@@H](O)[C@@H]2[C@@H]3C(=O)N(c4cccc(Oc5ccccc5)c4)C(=O)[C@@H]3CC[C@H]12 | 0.52 | -0.238 (inactive) | 0.0462 | -0.0753 | 0.503 | 0.858 | 0.0682 | 0.384 | 0.399 | 0.854 | 0.141 | 0.34 | 0.0494 | 0.641 | 0.519 | 0.374 | 0.471 | 0.365 | 0.01 | -0.219 (inactive)
CCc1cc2c(nc1CC)CCN(CCC(C)=NOC[C@H]1O[C@H](c3ccccc3)C=C[C@@H]1Oc1ccc(OC)cc1)C2 | 0.184 | -0.0263 (inactive) | -0.0311 | -0.155 | 0.787 | 0.552 | 0.056 | 0.292 | -0.0913 | 0.208 | 0.287 | -0.121 | -0.0388 | 0.0851 | 0.209 | -0.155 | 1.51 | 0.568 | -0.0263 | 0.698 (inactive)
C=CC[C@@H]1C=C[C@H](ON=C(C)CCC(=O)OC[C@H]2O[C@H](c3ccccc3)C=C[C@@H]2Oc2ccc(OC)cc2)[C@@H](CO)O1 | -0.1 | 0.741 (inactive) | -0.171 | -0.177 | -0.273 | 0.342 | -0.0007 | 0.144 | -0.0018 | -0.152 | 0.14 | -0.214 | 0.261 | -1.43 | -0.398 | 0.121 | -0.217 | 0.443 | 0.104 | -0.506 (inactive)
COc1cccc([C@@H]2Oc3ccc(OC)cc3C(=O)[C@H]2O)c1 | 0.78 | 0.0773 (inactive) | -0.0377 | -0.119 | 0.445 | -0.279 | 0.158 | 0.325 | 0.488 | 0.711 | 0.575 | 0.193 | 0.0207 | 0.823 | 0.536 | 0.449 | -1.54 | 0.678 | -0.173 | -1.6 (inactive)
